Source: PubChem BioAssay (National Center for Advancing Translational Sciences (NCATS))
In the library only some 8% were active in any assay of this set; here they are far more common.
HT1080 IDH1KD tx = qHTS for induction of synthetic lethality in tumor cells producing 2HG: qHTS for the HT-1080-IDH1KD cell line; HT-1080 IDH1 knockdown viability, ATP luminescence, 48 h; Potency, µM (doses to about 46.1 µM), for inactives: at the top dose activity, negative = toxicity, most hits filed as cytotoxic; 2% of 360,000 active; AID 686971, 2013;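 also: 0% = DMSO wells and -100% = cell-free medium wells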
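Assay cells: HT-1080 with IDH1 knockdown, 750 per well, RPMI/5% FBS. Exposure: 48 h at 37 °C following 2 h pre-incubation. Read: CellTiter-Glo luminescence; fitted concentration-response, curve class assigned.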
HT1080-NT tox = qHTS for induction of synthetic lethality in tumor cells producing 2HG: qHTS for the HT-1080-NT fibrosarcoma cell line; HT-1080-NT fibrosarcoma viability, CellTiter-Glo ATP luminescence, 48 h; 1.6% of 360,000 active; Potency, µM (doses to about 46.1 µM), inactives show at the top dose activity, negative = less viability, most hits filed as cytotoxic;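 also: NT is the 2HG producing partner of a matched IDH1 knockdown line; 0% = DMSO-treated cells and -100% = media-only wells without cells; nearly all actives have a fitted effect of over 55% in size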
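Viability by CellTiter-Glo luminescence after 48 h compound exposure at 37C of HT-1080-NT cells (750/well, RPMI, 5% FBS). % activity scaled between DMSO wells and medium-only wells, then curve-fitted and categorized by curve class.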
MCF10A rerep = A quantitative high throughput screen for small molecules that induce DNA re-replication in MCF 10a normal breast cells; MCF 10A DNA re-replication, Hoechst nuclear intensity, 48 h; Potency, µM (doses to about 46.1 µM), for inactives: top-dose activity, positive = re-replication, usual class: activators; 2.9% of 350,000 active; AID 624296, 2012; also: % of control where 0% means no effect; nearly all actives have a fitted effect of over 50% in size
SW480 rereplic = A quantitative high throughput screen for small molecules that induce DNA re-replication in SW480 colon adenocarcinoma cells; SW480 DNA re-replication, Hoechst DNA content imaging, 48 h; Potency, µM (top dose mostly 46.1 µM), for the others: at the highest dose re-replication activation, most hits filed as activators; 1.8% of 340,000 active; also: % of control where 0% means no effect; nearly all actives have a fitted effect of over 55% in size
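SW480 cells exposed to compounds for 48 hr at 37 C, 5% CO2, then Hoechst-stained 40 min. Nuclear DNA content imaged by fluorescence scanning (405 nm excitation, 500-530 nm emission); re-replication scored as increased high-intensity nuclei.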
KB-V1 cytotox = qHTS assay for MDR1-selective chemotherapeutics: Primary screen using the drug-selected MDR subline cells KB-V1 | KB-V1 MDR cells viability, CellTiter-Glo, 72 h | AID 1347076, 2019 | 3.4% of 400,000 active | Potency, µM (highest dose often 46.1 µM), hits mostly cytotoxic; also: % is scaled to controls: 0 for no effect and ±100 for the full control effect; nearly all actives have a fitted effect of over 60% in size
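KB-V1 MDR subline cells in DMEM (phenol-red free, 10% FBS) exposed to compounds in qHTS concentration series for 72 h at 37 degrees C. Viability read by CellTiter-Glo luminescence; concentration-effect curves fitted after normalization and correction.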
KB-3-1 cytotox = qHTS assay for MDR1-selective chemotherapeutics: Primary screen using the parental adenocarcinoma cell KB-3-1; KB-3-1 viability, CellTiter-Glo ATP luminescence, 72 h; Potency, µM (doses to about 46.1 µM), most hits filed as cytotoxic; 1.4% of 400,000 active; AID 1347075, 2019; also: % is scaled to controls: 0 for no effect and ±100 for the full control effect; nearly all actives have a fitted effect of over 60% in size
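Cells are dispensed, compounds pinned in, plates held at 37 °C for 72 h, then CellTiter-Glo is added and luminescence read after 10 minutes. Cell line: parental KB-3-1 in phenol-red-free DMEM, 10% FBS.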
Numbers without * were called inactive; i = inactive; ? = inconclusive; / = no result shown; [ ] = remark or other dose. Calls follow the shape of the dose curve; as a rule, active = well fitted curve in the direction sought with a large enough effect; inconclusive = small, poorly fitted or top-dose-only effect, or another doubt; inactive = no such curve, though single readings can be large; an effect the other way counts as inactive or inconclusive. Potency is read from the fitted curve at half-maximal effect.

SMILES	HT1080 IDH1KD tx	HT1080-NT tox	MCF10A rerep	SW480 rereplic	KB-V1 cytotox	KB-3-1 cytotox
CCOc1cc(C2c3c(oc4ccccc4c3=O)C(=O)N2Cc2ccccc2Cl)ccc1O (stereo not drawn)	/	/	/	/	i	i
CC(=O)Nc1ccc(NC(=O)C(C)OC(=O)c2ccc(S(=O)(=O)N3CCCCC3)cc2)cc1 (stereo not drawn)	?	23µM*	?	?	i	i
COc1ccc(NC(=O)CSc2c3c(nc4ccccc24)CCC3)c(OC)c1	?	?	14%	-3%	?	i
CC(=O)c1cccc(NC(=O)c2nc3ccccc3nc2N2CCCCC2)c1	/	/	/	/	i	?
Cc1ccc(OCc2cc(C(=O)N3CCN(C4CCCCC4)CC3)no2)cc1C	-21%	-8%	12µM*	-9%	i	i
O=C(NCc1ccco1)c1ccc2c(c1)N(Cc1ccc(F)cc1)C(=O)c1ccccc1S2=O (stereo not drawn)	/	/	/	/	i	i
CCOC(=O)NC(=O)CSc1nc(C)cc(C(F)(F)F)c1C#N	0%	7%	13%	-4%	?	i
COc1cccc(CN2C(=O)c3ccccc3Sc3ccc(C(=O)NCc4ccccc4)cc32)c1	/	/	/	/	i	i
COc1ccc(NS(=O)(=O)c2ccc(N3CCCCC3)c(N)c2)cc1	-26%	-19%	9%	-4%	?	21µM*
COc1ccc(-c2c[n+]3c(n2-c2ccccc2)CCCCC3)cc1	?	?	-2%	-6%	i	9.2µM*
N#CCC(=O)Nc1nc(-c2ccc3c(c2)OCCO3)cs1	-1%	-1%	23µM*	?	i	i
Cc1ccc2cc(CN(Cc3ccco3)C(=O)c3cccs3)c(=O)[nH]c2c1	5.8µM*	4.6µM*	2.6µM*	15µM*	5.2µM*	?
COc1cccc(CN(C)C(=O)c2cc(COc3ccc4ncccc4c3)on2)c1	-20%	?	?	-6%	4.1µM*	4.1µM*
Cc1ccc(Sc2c(C#N)c(-c3ccccc3)nn2C)cc1	?	?	6.5µM*	?	i	i
Nc1ccccc1C(=O)/C=C/c1ccc2c(c1)OCO2	-20%	-22%	?	18µM*	?	i
CCOc1ccc(CCNc2ncnc3onc(-c4ccc(F)cc4)c23)cc1OCC	/	/	/	/	2.6µM*	i
NC(Cc1ccc(Cl)cc1)c1csc(NC(=O)NCCc2ccccc2)n1 (stereo not drawn)	?	16µM*	/	/	i	?
CC(=O)c1ccc2c3c(cc(C)c2c1)CCCC3	7%	?	21µM*	1%	i	i
COc1cc(-c2noc(CCCC(=O)Nc3cccnc3)n2)cc(OC)c1OC	5%	-1%	3%	3%	?	i
CC(=O)c1sc(NC(=O)c2cc(-c3ccccc3)nn2-c2ccccc2)nc1C	12%	22%	?	4%	?	?
Cn1cccc1/C=C1/SC(=O)N(CC(=O)N2CCCC2)C1=O	12%	17%	-3%	1%	16µM*	i
COc1ccc(Cl)c2sc(NC(=O)c3ccc(S(=O)(=O)N4CCOCC4)cc3)nc12	/	/	/	/	i	i
O=C(O)c1cccc(CN2C(=O)S/C(=C/c3cccc([N+](=O)[O-])c3)C2=O)c1	16µM*	?	?	?	i	i
CC(C)=CCOc1ccc2ccc(=O)oc2c1	13%	12%	-8%	-2%	i	i
CCC1=NN(C(=O)C(=O)Nc2ccccc2OC)C(O)(C(F)(F)F)C1 (stereo not drawn)	1.4µM*	2.8µM*	?	-2%	i	i
SMILES	HT1080 IDH1KD tx	HT1080-NT tox	MCF10A rerep	SW480 rereplic	KB-V1 cytotox	KB-3-1 cytotox
CCOC(=O)c1cc(S(=O)(=O)N2CCN(c3ccccc3OC)CC2)[nH]n1	/	/	/	/	i	i
COc1cc(/C=C2\C(=N)N3N=C(S(C)(=O)=O)SC3=NC2=O)cc(OC)c1OCCOc1ccccc1C	14%	20%	-10%	-5%	i	i
CCN(CC)C(=O)Oc1ccc2c(=O)c(-c3ccc(OC)cc3)c(C)oc2c1	-22%	-4%	?	2%	9.2µM*	i
CCOc1ccc(CCNC(=O)c2cnc3sc(N4CCCCC4)nn3c2=O)cc1	/	/	/	/	i	i
Cc1ccc(Cn2c(=O)c3ccccc3n3c(SCC(=O)N4CCCCC4C)nnc23)cc1 (stereo not drawn)	-6%	-3%	-5%	9%	8.2µM*	i
CC1CCN(S(=O)(=O)c2ccc3c(ccc(=O)n3CC(=O)NCc3ccccc3)c2)CC1	/	/	/	/	i	i
CCN(CC)CCNC(Cc1ccccc1)c1cccc(OC)c1 (stereo not drawn)	-6%	-9%	?	?	23µM*	i
CC1(C)N=C(N)N=C(N)N1c1ccc(Oc2ccc(Cl)cc2)c(Cl)c1	1.3µM*	2.3µM*	74%	0%	i	0.73µM*
CC1CCN(CC(=O)N2CCCc3c2c(=O)oc2ccc(OCc4ccccc4)cc32)CC1	?	?	11µM*	?	?	?
COc1ccc(-c2ccc(-c3cc(=O)oc4cc(OC)c(OC)c(OC)c34)cc2)cc1F	-1%	-1%	?	-16%	i	i
COC(=O)C1=C(C)N(C)C(C)=C(C(=O)OC)C1c1ccc(Cl)cc1	-8%	3%	17%	2%	i	?
COc1ccc2nc(SCC(=O)Nc3ccc(S(=O)(=O)N4CCCC4)cc3)c(C#N)cc2c1	?	4%	-4%	4%	i	i
COc1ccc2nc3sc(C(=O)NCCCN4CCc5ccccc5C4)cc3cc2c1	-13%	-12%	?	?	5.8µM*	i
CCN(CC)CCNC(=O)c1cn(-c2ccccc2)nc1-c1cccs1	-17%	-22%	-12%	3%	i	i
Cc1ccc(OCC(=O)Nc2ccc3nc(SCC(=O)N(C)c4ccccc4)sc3c2)cc1	/	/	/	/	?	i
CN(C)S(=O)(=O)c1cccc(NC(=O)CSc2nc3ccccc3n2-c2ccccc2)c1	?	-23%	?	?	2.3µM*	?
CCCc1ccc2oc(C(=O)NCCN3CCCC(O)C3)c(C)c2c1 (stereo not drawn)	23µM*	?	?	23µM*	i	i
Cc1ccc(-c2cc(-c3ccccc3C)[nH]n2)c(O)c1	18µM*	21µM*	?	?	13µM*	21µM*
COc1ccc(-c2noc(C)c2-c2ccc3ccccc3n2)c(O)c1	?	?	?	4.6µM*	?	?
